Laboratory results taken from the supplement of paper PMC9262897, “Low-cost anti-mycobacterial drug discovery using engineered E. coli” (Nature Communications, 2022).
Counter-ions that a name gives are not always drawn. ± gives the standard deviation of the averaged measurements.

System: E. coli TESEC Mtb Alr
Assay: growth (OD600 after 10 h); higher = more growth (less inhibition)
Conditions: compound 0.1 mM
Experimental: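 TESEC Mtb Alr E. coli, or the Alr+ wild-type control, in 384-well plates with Prestwick library compounds at 0.1 mM and 1% DMSO, across arabinose induction levels of 1E3 to 1E7 nM. Growth is read as OD600 after 10 h at 37 °C in triplicate biological replicates.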

[1] = arabinose 1000 nM, raw OD600 reference: median of DMSO wells 0.294, cell-free background 0.041
[2] = arabinose 10000 nM, raw OD600 reference: median of DMSO wells 0.264, cell-free background 0.041
[3] = arabinose 100000 nM, raw OD600 reference: median of DMSO wells 0.201, cell-free background 0.041
[4] = arabinose 1000000 nM, raw OD600 reference: median of DMSO wells 0.193, cell-free background 0.041
[5] = arabinose 10000000 nM, raw OD600 reference: median of DMSO wells 0.146, cell-free background 0.041

Compound | growth [1] | growth [2] | growth [3] | growth [4] | growth [5]
C[C@]12Cc3c[nH]nc3C[C@@H]1CC[C@@H]1[C@@H]2CC[C@@]2(C)[C@H]1CC[C@]2(C)O [Stanozolol] | 0.256 ± 0.0051 | 0.245 ± 0.0053 | 0.169 ± 0.023 | 0.141 ± 0.0057 | 0.139 ± 0.0021
COc1cc2c(cc1OC)C(C)NCC2 (stereo not given) | 0.2925 ± 0.0014 | 0.275 ± 0.0075 | 0.225 ± 0.035 | 0.188 ± 0.0027 | 0.15 ± 0.0045
NCCc1c[nH]c2ccc(O)cc12 [Serotonin hydrochloride] | 0.297 ± 0.011 | 0.269 ± 0.0069 | 0.198 ± 0.036 | 0.201 ± 0.0049 | 0.145 ± 0.0029
CC(=O)O[C@H]1C[C@@H]2CC[C@@H]3[C@H](CC[C@@]4(C)[C@H]3C[C@H]([N+]3(C)CCCCC3)[C@@H]4OC(C)=O)[C@@]2(C)C[C@@H]1[N+]1(C)CCCCC1 [Pancuronium bromide] | 0.318 ± 0.0065 | 0.2563 ± 0.0013 | 0.194 ± 0.021 | 0.168 ± 0.0052 | 0.154 ± 0.0046
CC[N+]1(C)CCCC(OC(=O)C(O)(c2ccccc2)c2ccccc2)C1 (stereo not given) [Pipenzolate bromide] | 0.284 ± 0.014 | 0.258 ± 0.012 | 0.169 ± 0.0056 | 0.186 ± 0.0047 | 0.133 ± 0.0034
Oc1cc(Cl)ccc1Oc1ccc(Cl)cc1Cl [Triclosan] | 0.0413 ± 0.0016 | 0.04137 ± 0.00025 | 0.04127 ± 0.00015 | 0.0423 ± 0.0022 | 0.04107 ± 0.00021
c1ccc2c(c1)OCC(C1=NCCN1)O2 (stereo not given) [Idazoxan hydrochloride] | 0.281 ± 0.02 | 0.27 ± 0.0069 | 0.188 ± 0.0024 | 0.192 ± 0.0045 | 0.141 ± 0.0099
c1ccc2nc(N3CCNCC3)ccc2c1 [Quipazine dimaleate salt] | 0.298 ± 0.016 | 0.25 ± 0.0049 | 0.212 ± 0.04 | 0.177 ± 0.0045 | 0.148 ± 0.0043
